Source: PubChem BioAssay
A selection: hits, their analogues and other compounds. The true share with any hit is near 3.8%.
Wnt bcat act: activates Wnt/beta-catenin signaling in a reporter cell assay; activator, plate reader; activation, % at 9.35 µM; hit rate 1.2% among 300,000; AID 743398; in the data active = activation above about 30%, passing the limit was not always enough; inconclusive = no clear call, values can overlap the other calls
esBAF inh: inhibitors of esBAF chromatin remodeling in mouse ES cells; Bmi1-luciferase knock-in reporter, 24 h; 100% = twice the neutral-well signal; AID 602393; reporter increase, % at 12.5 µM; hit rate 2% among 350,000; in the data active = activation above about 40%; inconclusive = no clear call, values can overlap the other calls;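 also: a rise in the Bmi1 reporter signal indicates esBAF inhibition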
HSF1 inhib: HSF1 inhibition; NIH3T3-HGL HSE-luciferase, MG132-induced, luminescence 8 h; active compounds read low; activity change, negative = inhibition, % at 7.5 µM (by protocol); hit rate 0.77% among 300,000;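 active = more than half of replicate wells show activity change below -50%, luminescence cut by over half; inconclusive = some wells, but at most half, below -50%; inactive = no replicate well below -50%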;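 also: luciferase reports HSF-1 transcriptional activity via heat shock element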
HSF-1 act: increases HSF-1 driven luciferase reporter signal; NIH3T3-HGL HSF-1 luciferase reporter, MG132, 8 h; 100% = twice DMSO control signal; activation, % at 9 µM; hit rate 1.7% among 300,000;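 active = mean replicate activation of at least 50% with a set share of replicates each reaching 50%; inconclusive = only one of those two conditions met; inactive = mean below 50% and too few replicates reaching it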
MITF TRPM1 HTS: MITF TRPM1 promoter activation in melanoma cells; SK-MEL-5 TRPM1-promoter luciferase, 24 h; % of positive control, neutral wells = 0; activation, % at 12.5 µM; hit rate 0.75% among 300,000; AID 588334;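 active = mean activation of at least 80% with every replicate also reaching 80%; inconclusive = mean reaches 80% but some replicate falls short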
Each line names hits and unclear results; the compound was inactive in the other large screens.

CO[C@H]1CN(C)C(=O)c2ccc(NC(=O)Cc3ccccc3)cc2OC[C@@H](C)N(CC2CC2)C[C@@H]1C	none (no result: Wnt bcat act, HSF1 inhib, HSF-1 act, MITF TRPM1 HTS)
O=C(NCC[C@H]1CC[C@H](NS(=O)(=O)c2ccccc2)[C@H](CO)O1)c1ccccc1F	none (no result: Wnt bcat act, HSF1 inhib, HSF-1 act, MITF TRPM1 HTS)
COC(=O)c1cc(S(=O)(=O)NCCc2ccccc2)c[nH]1	HSF1 inhib -81.3
COCC(=O)Nc1ccc2c(c1)[C@@H]1C[C@@H](CC(=O)NCc3cccnc3)O[C@@H](CO)[C@@H]1O2	none (no result: Wnt bcat act, HSF1 inhib, HSF-1 act, MITF TRPM1 HTS)
COCCn1c(=O)[nH]c2cc(C(=O)N3CCN(c4cccc(Cl)c4)CC3)ccc2c1=O	HSF-1 act 53
COc1ccc(-c2csc3nc(-c4ccc(C)cc4)oc(=O)c23)cc1OC	none (no result: Wnt bcat act)
Cc1ccc(C(=O)NCc2ccc(N3CCN(C)CC3)cc2)cc1C	HSF1 inhib -69 (no result: MITF TRPM1 HTS)
COc1ccc(-c2cc3nc(CCl)[nH]c(=O)c3s2)cc1	none
O=C(NCCS(=O)(=O)NCc1ccccc1Cl)c1ccc2c(c1)OCO2	none
N#C/C(=C\c1ccc2c(c1)OCCO2)C(=O)Nc1ccc(C(=O)O)cc1	esBAF inh 61
CCCNC(=O)N1C[C@H]2[C@@H](c3ccccc31)[C@@H](CO)N2C(=O)Nc1ccc(F)cc1	none (no result: Wnt bcat act, HSF1 inhib, HSF-1 act, MITF TRPM1 HTS)
N#Cc1cc2ccccc2nc1SCC(=O)Nc1ccccc1N1CCOCC1	HSF-1 act 71
Cc1nc(Nc2ccccc2C(F)(F)F)sc1C(=O)N(C)C	esBAF inh 49
O=c1c2ccccc2oc2c1oc1ccccc12	esBAF inh 54, MITF TRPM1 HTS 103 (no result: HSF1 inhib, HSF-1 act)
CC(=O)N1CCN(c2ccc(NC(=O)c3cccc(F)c3)cc2)CC1	esBAF inh 54 (no result: HSF1 inhib, HSF-1 act, MITF TRPM1 HTS)
COc1ccc(CCc2nc(-c3ccc(-n4cccc4)cc3)no2)cc1	none
O=C(NC(=S)Nc1c(F)cc(F)cc1Br)c1ccc2c(c1)OCCO2	none (no result: esBAF inh)
CNC[C@@H]1OCCCC[C@@H](C)Oc2ccc(NC(=O)Nc3ccc4c(c3)OCO4)cc2C(=O)N([C@H](C)CO)C[C@H]1C	none (no result: Wnt bcat act, HSF1 inhib, HSF-1 act, MITF TRPM1 HTS)
CO[C@@H]1CN(C)C(=O)c2cc(NS(=O)(=O)c3ccc(F)cc3)ccc2OC[C@H](C)NC[C@H]1C	none (no result: Wnt bcat act, HSF1 inhib, HSF-1 act, MITF TRPM1 HTS)
CCOC(=O)c1cc(-c2ccccc2)nn1Cc1cc(C)no1	MITF TRPM1 HTS 87
CCOc1ccc(NC(=O)CC2C(=O)N(C)C(=S)N2Cc2ccco2)cc1 (stereo not drawn)	none (no result: Wnt bcat act, esBAF inh)
CCC1CCc2sc(C(=O)NCC3CCCO3)cc2C1 (stereo not drawn)	Wnt bcat act 55, esBAF inh 66 (no result: HSF1 inhib, HSF-1 act)
Brc1cccc2sc(N3CCN(c4ccccc4)CC3)nc12	none (no result: esBAF inh)
C/C(=N\NC(=O)c1cc(C)[nH]n1)c1cccs1	Wnt bcat act 34.5
c1ccc(COc2ccc(Nc3ncnc4nc[nH]c34)cc2)cc1	MITF TRPM1 HTS 82
Cc1ccc(NC(=O)CN(C)Cc2nc3ccccc3c(=O)[nH]2)c(Br)c1	HSF-1 act 53 (no result: Wnt bcat act, esBAF inh)
COc1ccccc1CNc1nc(C)c(C(=O)N(C)C)s1	none
CC(C)(C)NC(=O)Nc1ccc2nccnc2c1	esBAF inh 52 (no result: Wnt bcat act)
CN(C)C(=O)C[C@H]1C=C[C@@H](NC(=O)C2CC2)[C@H](CO)O1	none (no result: Wnt bcat act, HSF1 inhib, HSF-1 act, MITF TRPM1 HTS)
Cc1ccc(-c2cn3c(n2)SCC3)cc1	Wnt bcat act 65
C[C@H](CO)N1C[C@H](C)[C@H](CN(C)C(=O)Nc2ccccc2)Oc2ncc(C#CC3CCCCC3)cc2C1=O	none (no result: Wnt bcat act, HSF1 inhib, HSF-1 act, MITF TRPM1 HTS)
Cc1cc(C)n2c(Nc3ccc4c(c3)OCCO4)c(-c3ccc(C)o3)nc2n1	esBAF inh 82.5
COC(=O)c1ccc(COc2ccccc2/C=C(\C#N)C(=O)Nc2c(C)cc(C)cc2C)cc1	HSF-1 act 93
Cc1ccc(S(=O)(=O)N(C)C[C@@H]2Oc3ccc(NC(=O)C4CC4)cc3CC(=O)N([C@@H](C)CO)C[C@H]2C)cc1	none (no result: Wnt bcat act, HSF1 inhib, HSF-1 act, MITF TRPM1 HTS)
CC(=O)Nc1ccc(NC(=O)c2sc3nc4n(c(=O)c3c2C)CCCCC4)cc1	none (no result: esBAF inh)
Cc1ccc(SCc2ccc(C(=O)Nc3nccs3)o2)cc1	none (no result: esBAF inh)
CCc1nccn1Cc1cc(C=O)ccc1OC	none (no result: esBAF inh)
COc1ccc(-c2cc(=Nc3ccc(C(=O)O)cc3)c3cc(C)ccc3o2)cc1	HSF-1 act 57
CCCCc1noc2c1/C(=N\O)CC(c1ccccc1)C2 (stereo not drawn)	esBAF inh 59
c1cncc(CNc2cccc(-c3nc4ccccc4[nH]3)c2)c1	Wnt bcat act 49.9 (no result: esBAF inh)
COc1cccc(C(=O)Nc2nnc(-c3ccccc3)s2)c1OC	Wnt bcat act 45
Nc1[nH]n(-c2ccccc2)c(=O)c1N=Nc1ccccc1[N+](=O)[O-]	Wnt bcat act 60.6, MITF TRPM1 HTS 128.0 (no result: esBAF inh)
O=C(O)c1cccnc1Sc1ccccc1	HSF-1 act 72 (no result: Wnt bcat act, esBAF inh)
c1ccc(-c2ccc3cnccc3n2)cc1	esBAF inh 52 (no result: HSF1 inhib, HSF-1 act, MITF TRPM1 HTS)
CC(C)N(CCO)C(=O)CCc1nnc(Cc2cccc(C(F)(F)F)c2)o1	none
CCOc1ccc2nc(SCC#N)c(C#N)cc2c1	Wnt bcat act 82
COc1ccccc1C(=O)N(C)c1nnc(-c2ccccc2)s1	Wnt bcat act 40, esBAF inh 49
CC(=O)Nc1ccc(NC(=S)Nc2ccc(Br)cc2)cc1	none (no result: esBAF inh)
CO[C@H]1CN(C)C(=O)c2cc(NS(C)(=O)=O)ccc2OC[C@H](C)N(C(=O)CN(C)C)C[C@H]1C	none (no result: Wnt bcat act, HSF1 inhib, HSF-1 act, MITF TRPM1 HTS)
Cc1cc(C)c2cc(C(=O)N3CCc4ccccc4C3)[nH]c2c1	none
Cc1ccc(C(C(=O)NC2CCCC2)N2CCc3ccccc32)cc1 (stereo not drawn)	HSF-1 act 57.6
COc1cc([N+](=O)[O-])ccc1N=Nc1c(N)[nH]n(-c2ccccc2)c1=O	none (no result: esBAF inh)
CC(=O)Nc1ccc(C(=O)N/N=C/c2ccc(F)cc2)cc1	none (no result: esBAF inh)
O=[N+]([O-])c1ccc(Cl)c(NC(=S)N2CCCC2)c1	esBAF inh 52
COc1ccc(CC(=O)Nc2cccc(SC)c2)cc1	none (no result: esBAF inh)
O=[N+]([O-])c1ccc(NN=Cc2cccc3ccccc23)nc1	none (no result: esBAF inh, HSF1 inhib, HSF-1 act)
CCn1nnnc1SCC(=O)c1ccc2c(c1)OCCO2	esBAF inh inconclusive
O=C(CSc1nnnn1C1CCCC1)c1ccc2c(c1)OCCO2	Wnt bcat act inconclusive, esBAF inh 81
CCCCCn1c(Sc2nc3ccccc3s2)nc2c1c(=O)[nH]c(=O)n2C	HSF-1 act 58
O=C(Nc1nccs1)c1ccc(N2CCOCC2)c([N+](=O)[O-])c1	Wnt bcat act 42.6
C/C(=N/NC(=O)c1cc(C(C)C)[nH]n1)c1cccs1	Wnt bcat act 33.1
C[C@@H]1CCCCO[C@H](CN(C)C(=O)Nc2ccc(F)cc2)[C@H](C)CN([C@@H](C)CO)C(=O)c2cc(NC(=O)CCC(F)(F)F)ccc2O1	none (no result: Wnt bcat act, HSF1 inhib, HSF-1 act, MITF TRPM1 HTS)
c1ccc(Cc2nnc(-c3ccccc3)o2)cc1	Wnt bcat act 56, esBAF inh 49 (no result: MITF TRPM1 HTS)
Cc1ccc(NC(=O)c2oc3ccccc3c2NC(=O)C2CCCO2)cc1C (stereo not drawn)	Wnt bcat act 47, MITF TRPM1 HTS 104 (no result: esBAF inh)
COc1ccc(C(=O)Nc2cc(C)on2)cc1	Wnt bcat act 47
COCC(=O)N1C[C@@H]2[C@H](c3ccccc31)[C@H](CO)N2C(=O)c1ccncc1	none (no result: Wnt bcat act, HSF1 inhib, HSF-1 act, MITF TRPM1 HTS)
